This note sets out measurements from PubChem BioAssay (NCI).

The panel holds about 83,000 compounds, 20% with a hit somewhere; the sample as a whole holds those more often.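 Assay: single dose, 48 h. Readout: percent growth (0 = no net growth; negative = cell death). Active: <10.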 Values without a mark were called inactive. The source made the active and inactive calls.

Some test systems named below: EKVX NSCLC; SN12C renal; UO-31 renal; ACHN renal; CAKI-1 renal; A498 renal; CCRF-CEM leukemia; MOLT-4 leukemia; SR leukemia; RPMI-8226 leukemia; OVCAR-8 ovarian; OVCAR-5 ovarian; OVCAR-4 ovarian; SK-OV-3 ovarian; IGROV1 ovarian; OVCAR-3 ovarian; HS 578T breast; NCI/ADR-RES ovarian; T-47D breast; TK-10 renal.
Common to all, as to test: NCI-60 one-dose screen, 48 h (100 = growth as untreated, 0 = no growth, -100 = all killed)
What all share (details): 10 µM unless noted

Turning to `COc1cc(OC)c(C2C(Cl)C(=O)N2Nc2ncnc3ccccc23)cc1OC` (centres undefined), the growth in the assay on EKVX NSCLC is 95.3%; in the assay with SN12C renal, 98.3%; in the assay on UO-31 renal, 78.8%; with ACHN renal, 90.5%; in the assay with CAKI-1 renal, 91.8%; with A498 renal, 97.2%. Moreover, the growth is 102% with CCRF-CEM leukemia; 105% in the assay with MOLT-4 leukemia; 104% in the assay with SR leukemia; 106% with RPMI-8226 leukemia; 104% in the assay with OVCAR-8 ovarian; 105% in the assay with OVCAR-5 ovarian. The growth with OVCAR-4 ovarian is 104%; with SK-OV-3 ovarian it was 113%; in the assay with IGROV1 ovarian, 83.5%; in the assay with OVCAR-3 ovarian it was 116%; with HS 578T breast it was 107%; in the assay with NCI/ADR-RES ovarian it was 105%. In addition, in the assay with T-47D breast, the growth was 96.1%.

Consider `Nc1nc(N)c2c(n1)NC(c1ccc(C(F)(F)F)cc1)CC(c1ccc(Nc3nc(NCCO)nc(Nc4ccc(Cl)cc4)n3)cc1)=N2` (centres undefined), for which the growth in the assay with EKVX NSCLC is -47.3% (active); in the assay with SN12C renal, -40.2% (active); in the assay with UO-31 renal, -48.6% (active); in the assay on TK-10 renal it was 91.1%; in the assay on ACHN renal, -90.2% (active); in the assay with CAKI-1 renal, -88.1% (active). Further, the growth with SR leukemia is -31.7% (active); in the assay on RPMI-8226 leukemia it was -36.9% (active); with OVCAR-8 ovarian, -26.1% (active); with OVCAR-5 ovarian, -88.7% (active); with OVCAR-4 ovarian, -9.44% (active); in the assay with SK-OV-3 ovarian, -26% (active). The growth with IGROV1 ovarian was -67.7% (active); in the assay on OVCAR-3 ovarian, -20.9% (active); with HS 578T breast it was -10.5% (active); in the assay on NCI/ADR-RES ovarian, -29.3% (active); with T-47D breast, 36%.

With `Cc1cc2nc3c4cc(Cl)ccc4n(CC(=S)NCCN(C)C)c3nc2cc1C`, the growth is 4.02% (active) with EKVX NSCLC; 40.9% with SN12C renal; -68.1% (active) in the assay with UO-31 renal; 55.6% in the assay on TK-10 renal; -96.4% (active) with ACHN renal; -92.3% (active) with CAKI-1 renal. The growth with SR leukemia is -43.8% (active); in the assay on OVCAR-8 ovarian it was -66.9% (active); in the assay with OVCAR-5 ovarian, -42.6% (active); in the assay on OVCAR-4 ovarian, -24.1% (active); in the assay with SK-OV-3 ovarian, -16.4% (active); in the assay on IGROV1 ovarian it was -74% (active). For the same compound, the growth was -47% (active) with OVCAR-3 ovarian, 51.4% in the assay with HS 578T breast, -56.4% (active) with NCI/ADR-RES ovarian and 61.7% in the assay with T-47D breast.

`Cc1nc2cnc(N)c(C#Cc3cncc(C(=O)Nc4ccc(Cl)c(C(F)(F)F)c4)c3)c2nc1C`: the growth is 82.4% with EKVX NSCLC; 36.3% in the assay with SN12C renal; 19.9% with UO-31 renal; 67.7% with TK-10 renal; 30.3% in the assay on ACHN renal; 55.4% in the assay with A498 renal. Also, the growth was 23.2% with CCRF-CEM leukemia; 35.6% in the assay with MOLT-4 leukemia; -18.8% (active) with SR leukemia; 69.7% with OVCAR-8 ovarian; 54.5% in the assay on OVCAR-5 ovarian; 65.2% in the assay with OVCAR-4 ovarian. Moreover, the growth is 120% in the assay with SK-OV-3 ovarian; 16.9% in the assay on IGROV1 ovarian; 39.3% with OVCAR-3 ovarian; 35.4% in the assay with HS 578T breast; 63.9% with NCI/ADR-RES ovarian; 109% in the assay with T-47D breast.

With `COc1ccc(/C=N/Nc2ccnc3cc(Cl)ccc23)cc1Cl`, the growth with EKVX NSCLC is 12.2%; in the assay on SN12C renal it was -70.8% (active); in the assay with UO-31 renal, -90% (active); in the assay with TK-10 renal, -81.6% (active); in the assay with ACHN renal it was -99.8% (active); in the assay on A498 renal, 36.7%. In addition, the growth in the assay with MOLT-4 leukemia was -25.3% (active); in the assay on SR leukemia, -9.69% (active); in the assay on RPMI-8226 leukemia, -37.8% (active); in the assay on OVCAR-8 ovarian it was -57.6% (active); in the assay on OVCAR-5 ovarian, -71.9% (active); in the assay on OVCAR-4 ovarian, -60.7% (active). The growth in the assay on SK-OV-3 ovarian is 123%; in the assay with IGROV1 ovarian, -59.5% (active); in the assay on OVCAR-3 ovarian it was -92.2% (active); with HS 578T breast it was -53.5% (active); with NCI/ADR-RES ovarian, 0.936% (active); in the assay with T-47D breast it was -62% (active).

With `COc1ccc(C(=O)/C=C/c2ccc(OCc3ccc(C)cc3)c(OC)c2)cc1OC`, the growth with EKVX NSCLC was 61.4%; with SN12C renal, 75.9%; with UO-31 renal, 58.6%; with TK-10 renal, 117%; in the assay on ACHN renal, 75.8%; in the assay with CAKI-1 renal it was 61.4%. The growth in the assay on MOLT-4 leukemia is 29.4%; with SR leukemia it was 9.97% (active); in the assay on RPMI-8226 leukemia, 8.56% (active); in the assay with OVCAR-8 ovarian, 49.1%; with OVCAR-5 ovarian, 95.4%; in the assay on OVCAR-4 ovarian, 60.9%. The growth is 100% in the assay with SK-OV-3 ovarian; 84% in the assay on IGROV1 ovarian; 76.8% in the assay with OVCAR-3 ovarian; 91.4% in the assay on HS 578T breast; 53.7% in the assay with NCI/ADR-RES ovarian; 45.6% in the assay with T-47D breast.

`O=C1Nc2ccccc2Oc2ccc(S(=O)(=O)CC3CO3)cc21` (centres undefined): the growth is 75.2% in the assay on EKVX NSCLC; 71.5% with SN12C renal; 65.9% in the assay on UO-31 renal; 91.6% in the assay with TK-10 renal; 46.4% in the assay with ACHN renal; 102% in the assay on A498 renal. Besides, the growth is 42.8% in the assay with MOLT-4 leukemia; 0.309% (active) in the assay on SR leukemia; 64.3% in the assay with OVCAR-8 ovarian; 85.5% with OVCAR-5 ovarian; 70.1% in the assay with OVCAR-4 ovarian; 122% with SK-OV-3 ovarian. The growth in the assay on IGROV1 ovarian is 62.3%; with HS 578T breast, 60.6%; in the assay with NCI/ADR-RES ovarian it was 98.2%; with T-47D breast, 47.5%.

For the compound `COc1ccc(-c2nn3c(-c4ccccc4F)nnc3s2)cc1`, the growth in the assay on EKVX NSCLC is 70%; in the assay on SN12C renal, 58.2%; in the assay with UO-31 renal it was 65%; in the assay with ACHN renal, 78.1%; with CAKI-1 renal it was 50.7%; in the assay on A498 renal, 16.4%. Further, the growth in the assay on CCRF-CEM leukemia is 58.5%; with MOLT-4 leukemia, 35.1%; with SR leukemia, 15.4%; with RPMI-8226 leukemia it was 58%; in the assay on OVCAR-8 ovarian, 68.3%; in the assay with OVCAR-5 ovarian, 81.2%. The growth in the assay with OVCAR-4 ovarian was 82%; in the assay on SK-OV-3 ovarian it was 84%; with IGROV1 ovarian, 57.3%; in the assay with OVCAR-3 ovarian it was 49.6%; in the assay on HS 578T breast, 74.2%; in the assay on NCI/ADR-RES ovarian, 21.3%. For the same compound, the growth in the assay on T-47D breast was 46%.

`COc1ccc(/C=C2\SC(=Nc3cc(C)on3)NC2=O)cc1`: the growth was 89.7% in the assay on EKVX NSCLC; 100% in the assay with SN12C renal; 85.5% with UO-31 renal; 106% in the assay with TK-10 renal; 106% with ACHN renal; 96.6% in the assay on CAKI-1 renal. In addition, the growth was 100% in the assay with MOLT-4 leukemia; 98.9% with SR leukemia; 98.2% in the assay on RPMI-8226 leukemia; 102% in the assay on OVCAR-8 ovarian; 97.6% in the assay on OVCAR-5 ovarian; 109% in the assay on OVCAR-4 ovarian. Further, the growth in the assay on SK-OV-3 ovarian is 113%; in the assay on IGROV1 ovarian, 99.2%; in the assay with OVCAR-3 ovarian, 116%; in the assay with HS 578T breast, 96.9%; in the assay with NCI/ADR-RES ovarian it was 98.6%; in the assay on T-47D breast, 104%.
